Consider 14 molecules from PubChem BioAssay (NCI).

This is part of a sample that, as a whole, favours compounds with a hit. Of some 83,000 tested, about 20% had one in any assay.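 Treatment: one concentration, 48 hours, 96-well format. Scoring: percent growth, with anything below 10 considered active.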 Values without a mark were called inactive. Active and inactive are the calls of the source.

This assay has as its system UACC-257 melanoma. Description: NCI-60 one-dose screen, 48 h (100 = growth as untreated, 0 = no growth, -100 = all killed). The conditions noted are these: 10 µM unless noted.
As to `COc1cccc2c1c1nc3cc(C)c(C)cc3nc1n2CCN(C)C`, the growth was 8.52% (active). Turning to `COc1cc(NC(C)CCCNC(=O)CCC(=O)NCCCNCCCCCCCCCCNCCCNC(=O)CCC(=O)NCCCC(C)Nc2cc(OC)cc3cccnc23)c2ncccc2c1` (centres undefined), the growth is 47.1% [8 µM].

With `COc1cc(/C=C\C(=O)O)ccc1OCc1ccccc1`, the growth is 91%. As for `CCc1c(Cl)nc(N)nc1Nc1ccc(C)c(C)c1`, the growth is 105%.

Turning to `COc1cc2nc(-c3ccc(C(F)(F)F)cc3)cc(OCCCN3CCOCC3)c2cc1OC`, the growth is -16.2% (active). With `CCN(CC)c1ccc(/C=N/NC(=O)CSc2nc3ccccc3c(=O)n2Cc2ccc(S(N)(=O)=O)cc2)c(O)c1`, the growth was 13%.

`O=C(c1nnc(Nc2ccccc2Br)o1)c1c[nH]c2ccccc12`: the growth was 92.6%. Regarding `NNC(=O)c1ccc(-n2nc(-c3ccccc3)c3ccccc32)cc1`, the growth was 99.5%.

As to `Cc1cnc(C(=O)Nc2nc3ccc(S(=O)(=O)Nc4ccc(C5(C(F)(F)F)CC5)cc4)cc3[nH]2)cn1`, the growth was 57.7%. In the case of `CCCCCCCCOc1ccc(/C=N/Nc2cc(C)nc3ccc(Br)cc23)cc1`, the growth is 84%. For `Cc1ccc(NC(=O)c2cc(-c3nc4ccccc4s3)c(=O)n(NS(=O)(=O)c3ccc(Cl)cc3)c2N)cc1` the value was 104%; for `N/C(=N\C(N)=N\c1nc2ccccc2s1)c1cnccn1`, 35.5%; for `CCN(CC)CCCC(C)Nc1cc(O)cc2cccnc12` (centres undefined), 93.8%. For `COc1ccccc1NS(=O)(=O)c1cccc(C(=O)Nc2ccc(Br)cc2)c1` the value was 32.9%.
